Potency estimated from few doses data for three compounds are collected here from article PMC11062922 (Nature Chemical Biology, 2023).

Like-named read-outs stand apart in the source and are kept apart here.

What all share (details): read-out: apparent Kd, n = 1
For one test, the system named is PAK4. The arrangement: species or system human, MV4-11 + K-562 + COLO205 + SK-N-BE2 + OVCAR-8.
Another test concerns AAK1. The arrangement: species or system human, MV4-11 + K-562 + COLO205 + SK-N-BE2 + OVCAR-8.
The subject of a further test is BMP2K. Set-up: species or system human, MV4-11 + K-562 + COLO205 + SK-N-BE2 + OVCAR-8.
The subject of another test is CLK1. Set-up: species or system human, MV4-11 + K-562 + COLO205 + SK-N-BE2 + OVCAR-8.
In another test the test system is CLK4. The arrangement: species or system human, MV4-11 + K-562 + COLO205 + SK-N-BE2 + OVCAR-8.
A further test relates to CSNK2A1;CSNK2A3. The arrangement: species or system human, MV4-11 + K-562 + COLO205 + SK-N-BE2 + OVCAR-8.
A further test deals with CSNK2A2. The arrangement: species or system human, MV4-11 + K-562 + COLO205 + SK-N-BE2 + OVCAR-8.
The next test deals with FLT4. Set-up: species or system human, MV4-11 + K-562 + COLO205 + SK-N-BE2 + OVCAR-8.
A further test deals with GAK. The arrangement: species or system human, MV4-11 + K-562 + COLO205 + SK-N-BE2 + OVCAR-8.
The next test deals with GSK3A. The arrangement: species or system human, MV4-11 + K-562 + COLO205 + SK-N-BE2 + OVCAR-8.
For another test, the system named is GSK3B. The arrangement: species or system human, MV4-11 + K-562 + COLO205 + SK-N-BE2 + OVCAR-8.
For the next test, the system named is MELK. Set-up: species or system human, MV4-11 + K-562 + COLO205 + SK-N-BE2 + OVCAR-8.
A further test has as its system NUAK1. The arrangement: species or system human, MV4-11 + K-562 + COLO205 + SK-N-BE2 + OVCAR-8.
Another test relates to PKN1. The arrangement: species or system human, MV4-11 + K-562 + COLO205 + SK-N-BE2 + OVCAR-8.
The next test deals with PKN3. The arrangement: species or system human, MV4-11 + K-562 + COLO205 + SK-N-BE2 + OVCAR-8.
For the next test, the system named is PRKAG1. The arrangement: species or system human, MV4-11 + K-562 + COLO205 + SK-N-BE2 + OVCAR-8.
The next test addresses Q6ZSR9 (human, UniProt Q6ZSR9). Set-up: species or system MV4-11 + K-562 + COLO205 + SK-N-BE2 + OVCAR-8.
The next test relates to RET. Set-up: species or system human, MV4-11 + K-562 + COLO205 + SK-N-BE2 + OVCAR-8.
For a further test, the system named is SIK2. The arrangement: species or system human, MV4-11 + K-562 + COLO205 + SK-N-BE2 + OVCAR-8.
The mark [1] stands for this setting: compound concentrations:100 nM and 1000 nM (sheet 'Samples').

Chain of Q6ZSR9 (Q6ZSR9 whole entry, looked up): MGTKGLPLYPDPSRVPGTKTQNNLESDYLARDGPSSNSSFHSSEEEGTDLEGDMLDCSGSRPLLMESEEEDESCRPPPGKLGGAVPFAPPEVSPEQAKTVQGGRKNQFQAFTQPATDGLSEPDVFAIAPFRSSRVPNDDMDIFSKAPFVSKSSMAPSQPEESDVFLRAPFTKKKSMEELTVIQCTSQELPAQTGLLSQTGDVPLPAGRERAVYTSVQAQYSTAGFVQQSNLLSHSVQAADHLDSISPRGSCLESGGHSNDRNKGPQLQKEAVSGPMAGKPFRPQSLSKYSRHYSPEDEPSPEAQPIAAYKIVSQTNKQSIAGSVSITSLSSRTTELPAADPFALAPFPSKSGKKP

In the case of `Cc1cccc(Nc2nc(N[C@H]3CCCC[C@H]3N)ncc2C(N)=O)c1.Cl` [GSK986310C], the potency estimated from few doses in the test with PAK4 (setting [1]) was 322 nM.
For the compound `Clc1cc(Cl)cc(Nc2ccnc(Nc3cc(Cl)cc(Cl)c3)n2)c1` [GSK175726A], the potency estimated from few doses in the test with AAK1 (compound concentrations: 100 nM and 1000 nM (sheet 'Samples'), CATDS: 1.17801193164304E-2) was 460 nM; in the test on BMP2K (compound concentrations: 100 nM and 1000 nM (sheet 'Samples'), CATDS: 9.0184479884945195E-3), 1240 nM; in the test on CLK1 (compound concentrations: 100 nM and 1000 nM (sheet 'Samples'), CATDS: 2.2055974074076602E-2), 111 nM; in the test with CLK4 (compound concentrations: 100 nM and 1000 nM (sheet 'Samples'), CATDS: 1.3138431378969501E-2), 338 nM; in the test on CSNK2A1;CSNK2A3 (compound concentrations: 100 nM and 1000 nM (sheet 'Samples'), CATDS: 1.0484195430571001E-2), 672 nM; in the test on CSNK2A2 (compound concentrations: 100 nM and 1000 nM (sheet 'Samples'), CATDS: 1.04904160104555E-2) it was 671 nM. The potency estimated from few doses in the test on FLT4 (compound concentrations: 100 nM and 1000 nM (sheet 'Samples'), CATDS: 8.8646184270887406E-3) is 1350 nM; in the test with GAK (compound concentrations: 100 nM and 1000 nM (sheet 'Samples'), CATDS: 2.44642148870544E-2), 92.1 nM; with GSK3A (compound concentrations: 100 nM and 1000 nM (sheet 'Samples'), CATDS: 1.64548846246832E-2), 197 nM; with GSK3B (compound concentrations: 100 nM and 1000 nM (sheet 'Samples'), CATDS: 1.50283486353895E-2), 242 nM; in the test with MELK (compound concentrations: 100 nM and 1000 nM (sheet 'Samples'), CATDS: 8.4068419636258301E-3), 1790 nM; with NUAK1 (compound concentrations: 100 nM and 1000 nM (sheet 'Samples'), CATDS: 1.3178024386402599E-2), 335 nM. For the same compound, the potency estimated from few doses in the test on PAK4 (compound concentrations: 100 nM and 1000 nM (sheet 'Samples'), CATDS: 1.1864346361446201E-2) was 450 nM; with PKN1 (compound concentrations: 100 nM and 1000 nM (sheet 'Samples'), CATDS: 8.1278223120285105E-3), 2200 nM; in the test with PKN3 (compound concentrations: 100 nM and 1000 nM (sheet 'Samples'), CATDS: 9.6016767734474606E-3), 940 nM; in the test with PRKAG1 (compound concentrations: 100 nM and 1000 nM (sheet 'Samples'), CATDS: 2.2079366714636301E-2), 110 nM; in the test with Q6ZSR9 (compound concentrations: 100 nM and 1000 nM (sheet 'Samples'), CATDS: 1.1627061095110299E-2), 479 nM; in the test with RET (compound concentrations: 100 nM and 1000 nM (sheet 'Samples'), CATDS: 1.2674098851270001E-2) it was 373 nM. The potency estimated from few doses with SIK2 (compound concentrations: 100 nM and 1000 nM (sheet 'Samples'), CATDS: 1.3915634821930201E-2) was 291 nM.
For `O=C1NC(=O)C(N2CCc3ccccc32)=C1c1ccccc1Cl` [SB-373598], the potency estimated from few doses with AAK1 (setting [1]) was 284 nM; with BMP2K (setting [1]) it was 478 nM; with CLK1 (setting [1]), 275 nM; with CLK4 (setting [1]) it was 246 nM; in the test with CSNK2A1;CSNK2A3 (setting [1]), 315 nM; in the test on CSNK2A2 (setting [1]), 301 nM. For the same compound, the potency estimated from few doses with FLT4 (setting [1]) was 478 nM; in the test on GAK (setting [1]), 167 nM; with GSK3A (setting [1]), 104 nM; in the test with GSK3B (setting [1]) it was 177 nM; in the test on MELK (setting [1]) it was 1000 nM; with NUAK1 (setting [1]) it was 287 nM. In addition, the potency estimated from few doses was 298 nM in the test with PAK4 (setting [1]); 1180 nM with PKN1 (setting [1]); 566 nM with PKN3 (setting [1]); 215 nM in the test with PRKAG1 (setting [1]); 280 nM with Q6ZSR9 (setting [1]); 239 nM in the test with RET (setting [1]). In addition, in the test on SIK2 (setting [1]), the potency estimated from few doses was 192 nM.
